Screening results from PubChem.
Only some compounds are listed: those with a hit (about 2.8% of all), similar ones and a draw of the others.
SENP6 inh: blocks the human protease SENP6. Q9GZR1. Recombinant SENP6 catalytic domain, aminoluciferin luminescence. inhibition, % at 10 µM. hit rate 1.8% among 330,000. AID 2599;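 active = inhibition above about 50% at the single tested dose, limit read from the data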
SENP7 inh: SENP7 protease inhibition | Q9BQF6 | AID 434973 | recombinant SENP7, Z-RLRGG-aminoluciferin luminescence, 40 min | hit rate 1.5% among 330,000 | inhibition, % at 5 µM;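 active = inhibition above about 50% at the single test dose, limit read from the data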
Platelet DG rel: modulates dense granule release in human platelets; inhibition, %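 (compounds screened at 7.5 µM in platelet-rich plasma)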; human platelet-rich plasma, SFLLRN dense granule ATP release, luminescence; hit rate 0.22% among 300,000;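 active = mean replicate score, as percent of positive control, at or above 50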
HSP90 refold inh: HSP90 refolding inhibition in rabbit reticulocyte lysate | luciferase refolding luminescence, 3 h | inhibition, % at 5.6 µM | hit rate 0.91% among 290,000;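 active = inhibition above the screen-wide mean plus 3 SD, computed separately per campaign, cut at about 16% in these data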;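 also: inhibitors lower the luminescence because luciferase stays unfolded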
SENP8 block-1: SENP8 (human) protease inhibition. Q96LD8. recombinant SENP8, Nedd8 substrate fluorescence. inhibition, % at 20 µM. hit rate 0.64% among 360,000. AID 602440; in the data active = inhibition mostly above about 40%, no sharp cut-off; inactive = mostly below about 27%
Target sequence (Q96LD8 whole entry, looked up): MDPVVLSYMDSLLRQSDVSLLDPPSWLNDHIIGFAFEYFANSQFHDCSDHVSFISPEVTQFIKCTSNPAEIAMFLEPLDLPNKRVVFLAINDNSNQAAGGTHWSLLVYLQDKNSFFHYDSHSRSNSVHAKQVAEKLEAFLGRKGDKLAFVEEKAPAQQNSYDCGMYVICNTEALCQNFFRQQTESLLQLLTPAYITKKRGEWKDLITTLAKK
SENP8 block-2: inhibitors of human SENP8 protease. Q96LD8. AID 2540. inhibition, % at 10 µM. purified SENP8, Z-RLRGG-aminoluciferin cleavage, luminescence. hit rate 1.2% among 330,000; in the data active = inhibition above about 50%
SENP8 conf: human SENP8 inhibition, confirmed. shares compounds with SENP7 inh. Recombinant SENP8, Z-RLRGG-aminoluciferin luminescence, 60 min. inhibition, % at 12.5 µM. hit rate 40% among 6,200;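 active = mean inhibition across replicates above about 50%, limit read from the data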
SENP6 confirm: confirmation of human SENP6 protease inhibitors. recombinant SENP6, Z-RLRGG-aminoluciferin luminescence. shares compounds with SENP7 inh. hit rate 58% among 6,200. inhibition, % at 12.5 µM
SENP7 conf: confirmation of human SENP7 protease inhibitors; AID 488917; inhibition, % at 12.5 µM; recombinant SENP7, Z-RLRGG-aminoluciferin luminescence, 40 min; hit rate 69% among 6,200; shares compounds with SENP7 inh
Casp3 SENP sel: inhibits human caspase-3 in SENP selectivity test; shares compounds with SENP7 inh; purified caspase-3, Z-DEVD-aminoluciferin luminescence, 60 min; inhibition, % at 12.5 µM; hit rate 60% among 6,200; AID 488918;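 active = mean inhibition above about 50%, limit read from the data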
Target sequence (P42574 28-227 limits assumed): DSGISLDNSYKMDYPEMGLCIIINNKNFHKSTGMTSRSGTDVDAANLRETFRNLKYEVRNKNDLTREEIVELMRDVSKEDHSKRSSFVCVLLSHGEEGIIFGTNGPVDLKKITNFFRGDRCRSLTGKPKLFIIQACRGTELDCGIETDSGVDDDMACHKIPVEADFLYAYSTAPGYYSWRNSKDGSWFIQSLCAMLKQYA
SENP luc ctr: interferes with luciferase luminescence in SENP counter-screen. inhibition, % at 12.5 µM. hit rate 39% among 6,200. AID 488919. shares compounds with SENP7 inh. Pre-incubated SENP8/Z-RLRGG-aminoluciferin, luciferase luminescence interference;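 active = mean inhibition above about 50% when retested at one dose, limit read from the data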
Numbers stand for hits.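 The calls were made as follows, unless noted: active = mean inhibition above about 50% in the one-dose retest (limit read from the data); inactive = the rest.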

Results for COc1cccc(C(=O)Nc2nnc(-c3ccccc3)s2)c1OC ?
SENP6 inh: 79; SENP7 inh: 55; Platelet DG rel: inactive; HSP90 refold inh: inactive; SENP8 block-1: inactive; SENP8 block-2: 57; SENP8 conf: inactive; SENP6 confirm: inactive; SENP7 conf: 64; Casp3 SENP sel: 61; SENP luc ctr: inactive

How did COc1ccc(Nc2ncnc3c2cnn3Cc2ccccc2)cc1 do in these assays?
SENP6 inh: inactive; SENP7 inh: inactive; Platelet DG rel: inactive; HSP90 refold inh: inactive; SENP8 block-1: inactive; SENP8 block-2: inactive

How did Cc1occc1C(=O)N/N=C/c1cccs1 do in these assays?
SENP6 inh: 66.8; SENP7 inh: 83.0; Platelet DG rel: inactive; HSP90 refold inh: inactive; SENP8 block-1: inactive; SENP8 block-2: 62.2; SENP8 conf: 72.4; SENP6 confirm: 72.1; SENP7 conf: 91.0; Casp3 SENP sel: 91.4; SENP luc ctr: 74.0

Results for Cc1ccnc(NC(=O)Nc2ccc(F)cc2)c1 ?
SENP6 inh: 70.6; SENP7 inh: inactive; Platelet DG rel: inactive; HSP90 refold inh: inactive; SENP8 block-1: inactive; SENP8 block-2: inactive; SENP8 conf: inactive; SENP6 confirm: inactive; SENP7 conf: inactive; Casp3 SENP sel: inactive; SENP luc ctr: inactive

What do the screens show for `CCc1ccc(NC(=S)Nc2cccc3cnccc23)cc1`?
SENP6 inh: 91.6; SENP7 inh: 64.0; Platelet DG rel: inactive; HSP90 refold inh: inactive; SENP8 block-1: inactive; SENP8 block-2: 82.6; SENP8 conf: inactive; SENP6 confirm: inactive; SENP7 conf: inactive; Casp3 SENP sel: inactive; SENP luc ctr: inactive

Results for COc1ccc(C(=O)Nc2ccccc2C(=O)Nc2cc(C)ccn2)cc1 ?
SENP6 inh: 64; SENP7 inh: inactive; Platelet DG rel: inconclusive; HSP90 refold inh: inactive; SENP8 block-1: inactive; SENP8 block-2: 58; SENP8 conf: inactive; SENP6 confirm: inactive; SENP7 conf: inactive; Casp3 SENP sel: inactive; SENP luc ctr: inactive

How did Oc1ccc(C[C@H]2CNCCN2CC2(c3ccccc3)CC2)cc1 do in these assays?
SENP6 inh: inactive; SENP7 inh: inactive; Platelet DG rel: inactive; SENP8 block-1: inactive; SENP8 block-2: inactive

How did Cc1[nH]c2ccccc2c1C(=O)C(C)OC(=O)c1ccc(Cl)nc1 (stereo not given) do in these assays?
SENP6 inh: inactive; SENP7 inh: inactive; Platelet DG rel: inactive; SENP8 block-1: inactive; SENP8 block-2: inactive

Results for O=C(Nc1ccc(CN2CCCCC2)cc1)c1sc2ccccc2c1Cl ?
SENP6 inh: inactive; SENP7 inh: inactive; Platelet DG rel: inactive; HSP90 refold inh: inactive; SENP8 block-1: inactive; SENP8 block-2: inactive

How did Nc1ccc(-c2nc3ccccc3s2)cn1 do in these assays?
SENP6 inh: 79; SENP7 inh: 69; Platelet DG rel: inactive; HSP90 refold inh: inactive; SENP8 block-1: inactive; SENP8 block-2: 66; SENP8 conf: 75; SENP6 confirm: 73; SENP7 conf: 91; Casp3 SENP sel: 78; SENP luc ctr: inactive

Results for COc1ccc(CCNC(=O)CCS(=O)(=O)c2ccc3c(c2)NC(=O)CO3)cc1OC ?
SENP6 inh: inactive; SENP7 inh: inactive; Platelet DG rel: inactive; HSP90 refold inh: inactive; SENP8 block-1: inactive; SENP8 block-2: inactive

How did CCOC(=O)c1ccc2ncc(-c3ccccc3)nc2c1 do in these assays?
Platelet DG rel: inactive; HSP90 refold inh: inactive; SENP8 block-1: inactive

How did COc1ccc(-c2noc(Cc3cccs3)n2)cc1 do in these assays?
SENP6 inh: 50; SENP7 inh: inactive; Platelet DG rel: inactive; HSP90 refold inh: inactive; SENP8 block-1: inactive; SENP8 block-2: inactive; SENP8 conf: inactive; SENP6 confirm: inactive; SENP7 conf: 69; Casp3 SENP sel: inactive; SENP luc ctr: inactive

Results for Cc1ccnc(N2C(=O)c3ccccc3C2O)c1 (stereo not given) ?
SENP6 inh: 85.0; SENP7 inh: 90.0; Platelet DG rel: 69.5; HSP90 refold inh: inactive; SENP8 block-1: inactive; SENP8 block-2: 81.4; SENP8 conf: 81.7; SENP6 confirm: 82.1; SENP7 conf: 98.1; Casp3 SENP sel: 95.8; SENP luc ctr: 88.0

How did Cc1ccc(S(=O)(=O)N2CCCCC2)cc1NC(=O)c1ccccn1 do in these assays?
SENP6 inh: inactive; SENP7 inh: inactive; Platelet DG rel: inactive; HSP90 refold inh: inactive; SENP8 block-1: inactive; SENP8 block-2: inactive

How did CC(C)c1ccc2oc(-c3ccc(NC(=O)c4ncn[nH]4)cc3)nc2c1 do in these assays?
SENP6 inh: inactive; SENP7 inh: inactive; Platelet DG rel: inactive; HSP90 refold inh: inactive; SENP8 block-1: inactive; SENP8 block-2: inactive

Results for COc1ccc(OCC(O)COc2ccc(C(=O)O)cc2)cc1 (stereo not given) ?
SENP6 inh: inactive; SENP7 inh: inactive; Platelet DG rel: inactive; HSP90 refold inh: inactive; SENP8 block-1: inactive; SENP8 block-2: inactive

What do the screens show for `OCCNCc1cc(Br)ccc1OCc1ccc(Cl)cc1`?
SENP6 inh: inactive; SENP7 inh: inactive; Platelet DG rel: inactive; HSP90 refold inh: inactive; SENP8 block-1: inactive; SENP8 block-2: inactive

Results for Cc1ccc(CN2CC(C(=O)NNC(=O)c3ccc(F)cc3)CC2=O)cc1 (stereo not given) ?
SENP6 inh: inactive; SENP7 inh: inactive; SENP8 block-1: inactive; SENP8 block-2: inactive

Results for O=C1/C(=C\c2ccc(O)cc2)SC(=S)N1/N=C/c1ccc(O)cc1 ?
SENP6 inh: 98; SENP7 inh: 83; Platelet DG rel: inactive; HSP90 refold inh: inactive; SENP8 block-1: inactive; SENP8 block-2: 90; SENP8 conf: inactive; SENP6 confirm: inactive; SENP7 conf: inactive; Casp3 SENP sel: inactive; SENP luc ctr: 57

What do the screens show for `Oc1ccc(C(=Nc2ccccc2)c2ccccc2)c(O)c1`?
SENP8 block-1: inactive

How did COc1cccc(C(=O)Cn2c(NCCO)nc3ccccc32)c1 do in these assays?
SENP6 inh: inactive; SENP7 inh: inactive; Platelet DG rel: inactive; HSP90 refold inh: inactive; SENP8 block-1: inactive; SENP8 block-2: inactive

How did O=C(Cc1ccccc1)N1CCN(c2ccccc2F)CC1 do in these assays?
SENP6 inh: 75; SENP7 inh: inactive; Platelet DG rel: inactive; HSP90 refold inh: inactive; SENP8 block-1: inactive; SENP8 block-2: 59; SENP8 conf: inactive; SENP6 confirm: inactive; SENP7 conf: inactive; Casp3 SENP sel: inactive; SENP luc ctr: inactive
